Unmarked numbers belong to inactive results.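 How the source made its calls: active means binding inhibited by at least 50%, or stimulated by at least 50%, shown as inhibition of -50% or lower; inactive means the rest.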
Test system: Imidazoline I2 Central
Assay: radioligand displacement at 30 receptors – biochemical, Panlabs HitProfilingScreen, selectivity assay for AVPR1a antagonist project, profiling panel (AID 743088)
Settings: 30 targets, at 10 µM, hits give high values

For `O=C(C1CCN(c2ccc(Cl)cn2)CC1)N(CC1CC1)c1ccc(Cl)cc1`, the inhibition of binding was 27%.
